This is a sample that favours compounds with a hit; in the whole collection about 21% have one here.
Pf growth 96h: Primary qHTS for delayed death inhibitors of the malarial parasite plastid, 96 hour incubation | P. falciparum luciferase reporter growth, 96 h | Potency, µM (titrated, usually from 28.7 µM), actives largely listed as inhibitors | 6.9% of 320,000 active
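Readout is luminescence from an integrated firefly luciferase in P. falciparum. Red cells, 2% hematocrit and 0.05% parasitemia final, were cultured with compound through two parasite generations (96 hours) at 37 C, 5% CO2.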
Pf growth 48h: Primary qHTS for delayed death inhibitors of the malarial parasite plastid, 48 hour incubation; P. falciparum luciferase growth in erythrocytes, 48 h; Potency, µM (highest dose often 28.7 µM), hits mostly inhibitors; 5.9% of 310,000 active
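First compound was added to culture medium, then infected red cells at 0.1% parasitemia and 2% hematocrit (final). After incubation at 37 C under 5% CO2, luciferase detection reagent was dispensed and light output recorded.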
CHX counter: Cycloheximide Counterscreen for Small Molecule Inhibitors of Shiga Toxin | cell reporter, cycloheximide protein synthesis inhibition counterscreen | max response, % | 12% of 300,000 active | AID 2314, 2010; in the data active means max response mostly above about 13%, no sharp cut-off; inactive means mostly below about 14%; further: read at 38.3 µM for the half of the compounds with a filed dose
Shiga toxin inh: A qHTS for Small Molecule Inhibitors of Shiga Toxin | inhibition, % at 38.7 µM | Vero cells, Shiga toxin protein synthesis inhibition reporter | AID 2315, 2010 | 9.2% of 290,000 active; in the data active means inhibition mostly above about 28%, no sharp cut-off; inactive means mostly below about 43%
NS1 inh: qHTS Assay for Inhibitors of Influenza NS1 Protein Function; 0.4% of 270,000 active; AID 2326, 2010; Potency, µM (doses to about 46.1 µM); calls by dose curve; further: actives are rising curves; nearly all actives have a fitted effect of over 50% in size
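OD600 was taken as the measure of yeast growth restored by compound in an NS1-expressing S. cerevisiae strain. Cells had been washed out of glucose medium and diluted 1:100 into galactose -URA medium, pH 6.0.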
Hits are given with their value; [ ] = dose if it differs, or a comment. Unless noted, the call rests on the fitted dose curve; in most records, active means well fitted inhibition curve with a large enough effect; inconclusive means small, poorly fitted or top-dose-only effect, or another doubt; inactive means no such curve, though single readings can be large or run the other way.

Cc1ccc(C)n1-c1ccc(C(=O)NCC2CCCO2)cc1 (stereo not drawn) was read as Pf growth 96h 10µM, Pf growth 48h inactive, CHX counter inactive, Shiga toxin inh inactive and NS1 inh inactive.
Cc1ccnc(NC(=O)C(C)N2C(=O)c3ccccc3S2(=O)=O)c1 (stereo not drawn) was read as Pf growth 96h inactive and Pf growth 48h inconclusive.
Screening C/C(=N/NC(=O)CNS(=O)(=O)c1ccccc1)c1ccc(Br)cc1 returned Pf growth 96h 13µM, Pf growth 48h inconclusive, CHX counter inactive, Shiga toxin inh inactive and NS1 inh inactive.
Screening CCNC(=O)NC1(C(=O)Nc2ccc3c(c2)CCC3)CCCCC1 returned Pf growth 96h 2.9µM, Pf growth 48h inactive, CHX counter inactive, Shiga toxin inh inactive and NS1 inh inactive.
For CCCCCCn1c(CN2CCCCC2CC)nc2c1c(=O)n(C)c(=O)n2C (stereo not drawn) the results were Pf growth 96h inactive, Pf growth 48h inactive, CHX counter inactive, Shiga toxin inh inactive and NS1 inh inactive.
Screening C=CCOc1ccc(/C=N/N2C(=O)C(CC(=O)Nc3ccc(F)cc3F)SC2=NC)cc1 (stereo not drawn) returned Pf growth 96h inconclusive, Pf growth 48h inconclusive, CHX counter 21, Shiga toxin inh 30 and NS1 inh inconclusive.
Screening COc1ccc(OC)c(N(CC(=O)NC2CCCCCC2)S(=O)(=O)c2ccc(C)cc2)c1 returned Pf growth 96h inactive, Pf growth 48h inconclusive, CHX counter inactive, Shiga toxin inh inactive and NS1 inh inactive.
Cc1[nH]c(C)c(Cl)c(=O)c1Cl was read as Pf growth 96h 3.4µM and Pf growth 48h 6µM.
CC(C)[C@H](NS(=O)(=O)c1ccc2c(c1)OCCO2)C(=O)OCC(=O)Nc1cc(Cl)ccc1Cl was read as Pf growth 96h inactive, Pf growth 48h inactive, CHX counter inactive, Shiga toxin inh inactive and NS1 inh inactive.
COc1ccc(NC(=O)CN(C)C(=O)C23CC4CC(CC(C4)C2)C3)cc1 was read as Pf growth 96h inconclusive, Pf growth 48h inactive, CHX counter inactive, Shiga toxin inh inactive and NS1 inh inactive.
c1ccc(-c2cc(-c3nn4c(-c5ccco5)nnc4s3)c3ccccc3n2)cc1 was read as Pf growth 48h 3.7µM, CHX counter inactive, Shiga toxin inh inactive and NS1 inh inactive.
For COc1ccccc1NC(=O)CSc1nc2ccccc2c(=O)n1CCNC(C)=O the results were Pf growth 96h 8.3µM, Pf growth 48h inconclusive, CHX counter inactive, Shiga toxin inh inactive and NS1 inh inactive.
For CC1=NN(c2nc(-c3ccc(C)cc3)cs2)C(=O)C1N=Nc1ccc2ccccc2c1 (stereo not drawn) the results were Pf growth 96h inconclusive, Pf growth 48h inactive, CHX counter 18, Shiga toxin inh inactive and NS1 inh inactive.
`CCC(=O)N(Cc1ccc(S(N)(=O)=O)cc1)C1CC(=O)N(c2ccc(OC)cc2)C1=O` (stereo not drawn) gave Pf growth 96h inconclusive, Pf growth 48h inactive, CHX counter inactive, Shiga toxin inh inactive and NS1 inh inactive.
Screening Cc1cc(C(c2ccc(C)o2)c2ccc(C)o2)c(O)c([N+](=O)[O-])c1 returned Pf growth 96h inactive, CHX counter inactive, Shiga toxin inh inactive and NS1 inh inconclusive.
For O=C(c1ccc(-n2cccn2)cc1)N1CCN(c2ncccc2C(F)(F)F)CC1 the results were Pf growth 96h inactive, Pf growth 48h inactive, CHX counter inactive, Shiga toxin inh inactive and NS1 inh inactive.
`COc1cccc(NC(=O)N2CCCC2)c1` gave Pf growth 96h inactive, Pf growth 48h inactive, CHX counter inactive, Shiga toxin inh 54.4 and NS1 inh inactive.
Screening CCOC(=O)c1ccc(OCc2nc(-c3cccs3)no2)cc1 returned Pf growth 48h inactive, CHX counter 16, Shiga toxin inh inactive and NS1 inh inactive.
CCCCn1c(=O)[nH]c2nc3cc(N)ccc3nc2c1=O was read as Pf growth 96h inconclusive, Pf growth 48h inactive, CHX counter 80, Shiga toxin inh 81 and NS1 inh inconclusive.
`Cc1cc2ncn(/N=C/c3ccc4c(c3)OCO4)c2cc1C` gave Pf growth 96h inactive, Pf growth 48h inconclusive, CHX counter 18, Shiga toxin inh 76 and NS1 inh inactive.
Screening CN(C)c1ccc(C(C(=O)NC2CCCC2)N(C(=O)c2csnn2)C2CC2)cc1 (stereo not drawn) returned Pf growth 96h inactive, Pf growth 48h inactive, CHX counter inactive, Shiga toxin inh inactive and NS1 inh inactive.
COc1cc(/C=N/NC(=O)CC2(C)OCCO2)cc(Br)c1O was read as Pf growth 96h inactive, Pf growth 48h inactive, CHX counter inactive and Shiga toxin inh inactive.
`COCCCNc1nc2nonc2nc1N1CCC(C(C)N2CCOCC2)CC1` (stereo not drawn) gave Pf growth 96h inactive, Pf growth 48h inactive, CHX counter inactive, Shiga toxin inh inactive and NS1 inh inactive.
`Clc1ccc(NNc2ccnc3cc(Cl)ccc23)cc1` gave Pf growth 96h 1.7µM, Pf growth 48h 1.7µM, CHX counter inactive, Shiga toxin inh inactive and NS1 inh inactive.
O=C1[C@@H]2[C@@H]3C[C@@H]([C@H]4ON=C(c5ccc(OCc6ccccc6)cc5)[C@@H]34)[C@@H]2C(=O)N1c1ccc2c(c1)OCO2 was read as Pf growth 96h inconclusive, Pf growth 48h inconclusive, CHX counter inactive, Shiga toxin inh inactive and NS1 inh inconclusive.
O=C(Nc1ccnn1C1CCN(CCCc2ccccc2)CC1)c1ccccc1 was read as Pf growth 96h inactive, Pf growth 48h inactive, CHX counter inactive, Shiga toxin inh inactive and NS1 inh inconclusive.
For CC1CCC(C(C)C)C(OC(=O)C[n+]2cc(-c3ccc(Cl)cc3)n3c2CCCCC3)C1 (stereo not drawn) the results were Pf growth 96h 2.9µM, Pf growth 48h 2.9µM, CHX counter inactive and Shiga toxin inh inactive.
O=C(Nc1ccccc1Cc1ccccc1)c1oc2ccccc2c1COc1ccccc1 was read as Pf growth 96h 10µM, Pf growth 48h inconclusive, CHX counter inactive, Shiga toxin inh inactive and NS1 inh inactive.
`Cc1noc(C)c1CSCC(=O)N(C)CC(=O)Nc1ccccc1Br` gave Pf growth 96h inactive and Pf growth 48h inactive.
For N#C/C(=C/c1ccc(O)c([N+](=O)[O-])c1)C(=O)Nc1ccccc1 the results were Pf growth 96h inactive, Pf growth 48h inactive, CHX counter 26.5 and Shiga toxin inh 50.6.
`COc1cc2c(cc1OC)CN(C(=O)CC1CC3CCC1C3)CC2` (stereo not drawn) gave Pf growth 96h 2.6µM, Pf growth 48h inconclusive, CHX counter inactive, Shiga toxin inh inactive and NS1 inh inactive.
`O=C(O)CCCNS(=O)(=O)c1ccc(NCc2ccccc2)c(C(=O)O)c1` gave Pf growth 96h inactive, Pf growth 48h inactive, CHX counter inactive, Shiga toxin inh inactive and NS1 inh inactive.
CC(=O)c1cc(C(=O)N2CCCC(CCC(=O)N(C)CCc3ccccn3)C2)cs1 (stereo not drawn) was read as Pf growth 96h inactive, Pf growth 48h inactive, CHX counter inactive, Shiga toxin inh inactive and NS1 inh inactive.
C#CCn1c(S(=O)(=O)Cc2ccc(OC)cc2)nc(-c2ccccc2)c1-c1ccccc1 was read as Pf growth 96h inconclusive, Pf growth 48h inconclusive, CHX counter inactive, Shiga toxin inh inactive and NS1 inh inactive.
For COc1ccc(CCN(CC(=O)NC2CCCC2)C(=O)Cn2nnc(-c3ccc(C)o3)n2)cc1OC the results were Pf growth 96h inactive, Pf growth 48h inactive, CHX counter inactive, Shiga toxin inh inactive and NS1 inh inactive.

Screening data (PubChem)
